Rows were chosen to be rich in hits. Some 12% of all compounds tested hit in one or more screens of this group.
PI5P4Ka inh: blocks human PI5P4K alpha kinase activity; PI5P4Kalpha enzyme, ADP-Glo luminescence, 60 min; stronger effect = lower value; max response, %; actives 1.2% (n = 330,000); active means max response of -50% or lower; inconclusive means between -30% and -50%; inactive means -30% or higher; further: value at the top dose of about 77 µM
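Compounds were pin-transferred onto PI5P4Kalpha and substrate in HEPES pH 7.4 buffer with EGTA, CHAPS and 5% DMSO. ATP (5 microM final) started the reaction, which ran 60 minutes at room temperature before ADP-Glo detection.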
PLK1 PBD inh: blocks phosphopeptide binding to human PLK1 polo-box domain. actives 2.8% (n = 360,000). AID 720504. P53350. Plk1 PBD binding of FITC phosphopeptide, fluorescence polarization. Potency, µM, usual class: inhibitors; further: series mostly up to about 57 µM; nearly all actives have a fitted effect of over 65% in size
Target sequence (P53350 whole entry, looked up, the tested form may be a part): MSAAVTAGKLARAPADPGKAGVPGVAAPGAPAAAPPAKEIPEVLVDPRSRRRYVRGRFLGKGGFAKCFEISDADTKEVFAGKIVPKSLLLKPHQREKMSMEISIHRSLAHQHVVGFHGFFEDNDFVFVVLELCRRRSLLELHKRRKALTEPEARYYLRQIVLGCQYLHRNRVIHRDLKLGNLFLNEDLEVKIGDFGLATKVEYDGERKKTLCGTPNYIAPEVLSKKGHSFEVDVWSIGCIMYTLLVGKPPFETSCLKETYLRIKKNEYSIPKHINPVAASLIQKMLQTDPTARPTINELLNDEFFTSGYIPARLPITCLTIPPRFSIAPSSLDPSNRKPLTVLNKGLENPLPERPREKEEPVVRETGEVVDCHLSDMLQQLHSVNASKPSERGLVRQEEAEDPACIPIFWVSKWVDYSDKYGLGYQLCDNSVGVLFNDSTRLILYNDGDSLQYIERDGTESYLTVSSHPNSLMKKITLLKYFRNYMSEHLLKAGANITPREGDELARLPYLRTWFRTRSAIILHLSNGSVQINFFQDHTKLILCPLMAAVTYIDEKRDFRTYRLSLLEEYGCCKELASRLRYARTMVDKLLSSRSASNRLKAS
JMJD2A Tudor inh: inhibitors of human JMJD2A Tudor domain | AlphaScreen JMJD2A-Tudor / H3K4me3 peptide binding | O75164 | AID 504339 | actives 4.4% (n = 390,000) | Potency, µM (highest dose often 114 µM), hits mostly inhibitors; further: nearly all actives have a fitted effect of over 50% in size
BAZ2B block: BAZ2B (human) inhibition; AlphaScreen BAZ2B-H3K14Ac peptide displacement; Potency, µM (top dose mostly 114 µM), most hits filed as inhibitors; actives 4.4% (n = 360,000); AID 504333; further: nearly all actives have a fitted effect of over 60% in size
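BAZ2B (50 nM) with biotin-H3(5-23)K14Ac peptide (50 nM) in PBS pH 7.4, 0.01% Tween-20, preformed 30 min, then compound 30 min at room temperature; top concentration 110uM. AlphaScreen streptavidin donor/nickel chelate acceptor beads (10 ug/mL final), 20 min dark, signal read.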
HP1b chromo inh: HP1-beta chromodomain-methylated histone interaction inhibition; actives 0.56% (n = 390,000); Potency, µM (titrated, usually from 114 µM), hits mostly inhibitors; P83916; AlphaScreen HP1-beta / biotin-H3K9me3 peptide binding; further: nearly all actives have a fitted effect of over 70% in size
Target sequence (P83916 whole entry, looked up): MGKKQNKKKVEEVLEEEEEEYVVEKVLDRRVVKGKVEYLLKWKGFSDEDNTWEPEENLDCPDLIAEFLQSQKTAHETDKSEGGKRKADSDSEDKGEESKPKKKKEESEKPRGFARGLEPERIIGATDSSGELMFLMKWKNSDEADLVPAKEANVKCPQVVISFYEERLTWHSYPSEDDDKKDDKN
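HP1-beta protein (50 nM final) preincubated 30 min at room temperature with biotinylated H3(1-18)K9me3 peptide (50 nM) in PBS pH 7.4, 0.01% Tween-20, then compound added for 30 min. AlphaScreen streptavidin donor/nickel chelate acceptor beads (10 ug/mL final), 30 min dark, luminescence read.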
G9a inh: blocks human histone lysine methyltransferase G9a | Potency, µM (series often up to 102 µM), most hits filed as inhibitors | G9a H3K9 monomethylation, AlphaScreen, 2 h | actives 8.8% (n = 350,000) | AID 504332 | Q96KQ7; further: nearly all actives have a fitted effect of over 75% in size
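Signal arises when biotinylated H3K9 peptide, once monomethylated, bridges streptavidin donor and antibody-captured acceptor beads. Enzyme at 20 nM was preincubated 15 min with test compounds; peptide 500 nM and SAM 20 uM then reacted for 2 h.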
Large screens that a line does not name were inactive. Unless noted, the call rests on the fitted dose curve; in most records, active means well fitted curve in the direction sought with a large enough effect; inconclusive means small, poorly fitted or top-dose-only effect, or another doubt; inactive means no such curve, though single readings can be large; an effect the other way counts as inactive or inconclusive.

N#CCCn1c(=O)c(-c2ccccc2)nc2cnc(N3CCOCC3)nc21	none (no result: PI5P4Ka inh, PLK1 PBD inh, JMJD2A Tudor inh, BAZ2B block, HP1b chromo inh)
COc1ccc(C(=O)Nc2ccccc2C(=O)NC2CC2)c(OC)c1OC	none (no result: JMJD2A Tudor inh, BAZ2B block, HP1b chromo inh, G9a inh)
COc1ccccc1NC(=O)c1ccc(NC(=O)COC(=O)C2(C)CC2(Cl)Cl)cc1 (centres undefined)	PLK1 PBD inh 21µM, JMJD2A Tudor inh 79µM
NC(=O)CCn1c2ccccc2c2ccccc21	G9a inh inconclusive
CC(C)c1ccc(NC(=S)Nc2ccc3cn[nH]c3c2)cc1	BAZ2B block inconclusive, G9a inh 79.4µM
O=C(Nc1ccc(F)c(Cl)c1)C1CCN(S(=O)(=O)c2ccc3c(c2)CCCN3C(=O)C2CCC2)CC1	JMJD2A Tudor inh inconclusive (no result: PI5P4Ka inh, PLK1 PBD inh)
CN(C)C=NC1=NN(c2cccc(C(F)(F)F)c2)CC1	JMJD2A Tudor inh inconclusive, BAZ2B block inconclusive, G9a inh 2.2µM
COc1ccc(CCn2c(=S)[nH]c3ccc(N4CCOCC4)cc3c2=O)cc1OC	PLK1 PBD inh inconclusive, G9a inh 18µM
CCc1nc2ccccc2n1CC(=O)N1CCN(Cc2ccccc2)CC1	PLK1 PBD inh 21µM
Cc1cc(C)nc(SC(C(=O)O)c2ccccc2)n1 (centres undefined)	PLK1 PBD inh inconclusive
S=C(Nc1ccc(Cl)cc1Cl)Nn1cnnc1	PLK1 PBD inh 6.7µM, G9a inh inconclusive
Clc1cc(Cl)c2nc(N3CCCCC3)sc2c1	PLK1 PBD inh 24µM, G9a inh inconclusive
CCc1ccc2oc(-c3ccc(OC)cc3)cc(=Nc3cccc(C(=O)O)c3)c2c1	PLK1 PBD inh 27µM, JMJD2A Tudor inh 14µM, G9a inh inconclusive
NC(=O)c1c(NC(=O)Cn2cc([N+](=O)[O-])cn2)sc2c1CCCC2	PI5P4Ka inh inconclusive, G9a inh inconclusive
O=C(OCC(=O)N1CCOCC1)c1ccccc1OCc1ccccc1	none
COCCCN1C(=O)C(=O)/C(=C(/O)c2ccc(OC(C)C)c(C)c2)C1c1ccncc1 (centres undefined)	BAZ2B block inconclusive, G9a inh 40µM
CCC1CCCCN1S(=O)(=O)c1ccc(C(=O)Nc2nnc(C3=COCCO3)o2)cc1 (centres undefined)	BAZ2B block 79µM
N#Cc1c2n(c(=S)n(-c3ccccc3)c1=O)CCCCC2	none
CCCCCC[n+]1ccccc1/C=C/c1ccc(N(C)C)cc1	none (no result: JMJD2A Tudor inh, BAZ2B block, HP1b chromo inh, G9a inh)
O=C(COC(=O)CN1C(=O)COc2ccccc21)NCc1ccc(F)cc1	none
C=C(C)CCC1(C)NC(=O)N(c2ccccc2)N1 (centres undefined)	G9a inh inconclusive
O=C1OC(Nc2nc3ccccc3s2)c2ccccc21 (centres undefined)	PLK1 PBD inh inconclusive, G9a inh 50µM
COc1ccc(-c2nn(-c3ccccc3)cc2C2NC(=O)NC(C)=C2C(=O)OC(C)C)cc1Cl (centres undefined)	G9a inh inconclusive (no result: PI5P4Ka inh, PLK1 PBD inh)
CC(=O)n1nc(-c2ccco2)nc1N	none
CC(C)(C)C(=O)OCc1cc(=O)n2nc(C3CCCCC3)sc2n1	none (no result: PI5P4Ka inh, PLK1 PBD inh)
c1ccc2c(c1)ncn2CCCOc1ccc2c(c1)CCC2	none (no result: PI5P4Ka inh)
CC(C(=O)NNS(=O)(=O)c1cccc(C(F)(F)F)c1)n1nnc(N2CCOCC2)n1 (centres undefined)	JMJD2A Tudor inh 14µM, G9a inh 32µM
CCOc1ccc(Sc2cc(C(=O)NCCc3ccc(OC)c(OC)c3)c3ccccc3n2)cc1	none (no result: PI5P4Ka inh, PLK1 PBD inh)
Cc1ccc(NC(=O)CSCC(=O)N(C)CC(=O)Nc2cccc3ccccc23)cc1	none
Cc1ccc(S(=O)(=O)NNC(=O)c2ccc(O)cc2)cc1	G9a inh inconclusive
CC(=O)c1ccccc1C(=O)N1CCCC(CNC(=O)c2ccccc2Cl)C1 (centres undefined)	PLK1 PBD inh 27µM, JMJD2A Tudor inh 28µM
COc1ccc(NC(=O)CSc2nnc(Cc3ccccc3)o2)c(OC)c1	none (no result: PI5P4Ka inh)
CC(C)OC(=S)N/C(=N\S(=O)(=O)c1ccccc1)c1ccccc1	PLK1 PBD inh inconclusive, G9a inh 11µM (no result: PI5P4Ka inh)
COc1cccc(CNC(=O)CC2C(=O)NCCN2CCCc2ccccc2)c1 (centres undefined)	G9a inh 50.1µM
CCOC(=O)C1(C)C=C(Nc2ccc(O)cc2)C(=O)N1c1ccc(O)cc1 (centres undefined)	JMJD2A Tudor inh inconclusive, BAZ2B block 50µM, G9a inh 8.9µM
CCc1nnc(N/N=C/c2ccc(-c3ccc([N+](=O)[O-])cc3)o2)n1N	BAZ2B block inconclusive, G9a inh inconclusive
Cc1ccc(C(c2nnnn2CS(=O)(=O)c2ccc(C)cc2)N2CCN(c3ncccn3)CC2)cc1 (centres undefined)	none
CSc1nnc(SCC(=O)NC(=O)c2ccccc2)s1	G9a inh 44.7µM
CC1CCC2(CC1)NC(=O)N(CC(=O)Nc1sc3c(c1C(N)=O)CCC3)C2=O (centres undefined)	PI5P4Ka inh -87, JMJD2A Tudor inh inconclusive, BAZ2B block 50µM, G9a inh 50µM
N=c1c2c(-c3ccccc3)c(-c3ccccc3)n(Cc3ccco3)c2ncn1Cc1ccco1	JMJD2A Tudor inh 50µM, BAZ2B block 25µM, HP1b chromo inh inconclusive, G9a inh inconclusive
Cc1ccc(S(=O)(=O)/N=C2/NC(=O)/C(=C/c3ccncc3)S2)cc1	G9a inh inconclusive (no result: PI5P4Ka inh, PLK1 PBD inh, JMJD2A Tudor inh, HP1b chromo inh)
COc1ccc(CC(=O)NNC(=S)Nc2ccccc2)cc1Cl	BAZ2B block inconclusive, G9a inh 50µM
CC[C@@]1(c2cccc(C)c2)C(=O)N(C(=O)OC)N1C(=O)OC	PLK1 PBD inh 9.5µM, BAZ2B block inconclusive, G9a inh 45µM
CCC1CCCCN1S(=O)(=O)c1ccc(NC(=O)c2nc(S(C)(=O)=O)ncc2Cl)cc1 (centres undefined)	PLK1 PBD inh 12µM, G9a inh 40µM
CC[C@@H](C)[C@H](CNC)NC[C@@H](Cc1cccc2ccccc12)NCCc1cccc(C(F)(F)F)c1	JMJD2A Tudor inh inconclusive, BAZ2B block inconclusive, G9a inh 45µM
O=S(=O)(Nc1nc2ccccc2nc1NCc1ccco1)c1cccs1	G9a inh 50µM
CCOc1ccc(-c2cc(OC(=O)c3ccc(OC)cc3)c3c(C)oc(C)c3c(=O)c2)cc1	G9a inh inconclusive (no result: PI5P4Ka inh, PLK1 PBD inh)
CC(Oc1ccc2c3c(c(=O)oc2c1)CCCC3)C(=O)NCc1cccnc1 (centres undefined)	none
CC(=O)Nc1ccc(S(=O)(=O)NC2(C(F)(F)F)C(=O)Nc3c2c(=O)[nH]c(=O)n3Cc2ccco2)cc1 (centres undefined)	G9a inh 56µM (no result: HP1b chromo inh)

High-throughput results: PubChem, National Center for Advancing Translational Sciences (NCATS)
